High-throughput results from PubChem BioAssay.
DUX4 inh: inhibitors of DUX4-driven ZSCAN4 reporter expression, primary screen, 293T cells, Gaussia and Italica luciferase | 293T-iDUX4 ZSCAN4-Gaussia luciferase reporter, 24 h; hits give low values | activity change, negative = inhibition, % (test concentration not listed) | 0.8% of 37,000 active | AID 1224904, 2016;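 active = mean inhibition of at least 10% in the main channel, exceeding the control channel by a set limit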
Numbers stand for hits; – = inactive; ! = not active in a repeat. The sample as a whole holds a higher share of hits than the screen did.

SMILES	DUX4 inh
COc1ccc2c3c([nH]c2c1)[C@H](CO)N(CC1CC1)CC31CN(C(=O)NC2CCCC2)C1	–
COc1ccc2c3c([nH]c2c1)[C@@H](CO)N(Cc1nccs1)CC31CCN(Cc2nccs2)CC1	–
C[C@H]1CN([C@@H](C)CO)C(=O)c2c(c3ccccc3n2C)-c2ccccc2CO[C@@H]1CN(C)Cc1ccc(Cl)c(Cl)c1	-49.0
CCC(=O)N1C[C@H](C)[C@H](OC)CN(C)C(=O)c2cc(NC(=O)c3cc(C)on3)ccc2OC[C@@H]1C	–
O=C(C[C@H]1CC[C@@H]2[C@H](COC[C@H](O)CN2S(=O)(=O)c2ccccc2)O1)NCCN1CCCC1	–
C[C@H](CO)N1C[C@H](C)[C@@H](CN(C)Cc2ccc(C(=O)O)cc2)OCc2cnnn2CCCC1=O	–
CCCNC(=O)N1CC2(CCN(Cc3ccncc3)CC2)c2c(n(C)c3cc(OC)ccc23)[C@@H]1CO	–
CC(=O)N1CC(=O)N2[C@H](C1)[C@@H](c1ccc(C#Cc3cccnc3)cc1)[C@@H]2CO	–
CCCNC(=O)N1CC2(C1)CN(Cc1ccccc1)[C@H](CO)c1[nH]c3cc(OC)ccc3c12	–
CO[C@@H]1CN(C)C(=O)c2ccc(NC(=O)c3nc4ccccc4s3)cc2OC[C@@H](C)N(Cc2cccnc2)C[C@H]1C	-65
O=C(C[C@@H]1C[C@H]2c3cc(NC(=O)Cc4ccncc4)ccc3O[C@H]2[C@@H](CO)O1)NCc1cccc(F)c1	–
CCCN1C[C@H](C)[C@H](OC)CN(C)C(=O)c2cc(NC(=O)CC)ccc2OC[C@H]1C	–
O=C(C[C@H]1C[C@H]2c3cc(NC(=O)Cc4ccncc4)ccc3O[C@H]2[C@H](CO)O1)NCc1cccc(F)c1	-29.9
C[C@H](CO)N1C[C@H](C)[C@@H](CN(C)Cc2cccc(C(=O)O)c2)OCc2ccccc2-c2c(n(C)c3ccccc23)C1=O	–
C[C@H]1CN([C@@H](C)CO)C(=O)c2c(c3ccccc3n2C)-c2ccccc2CO[C@@H]1CN(C)Cc1ccncc1	–
CCCNC(=O)Nc1ccc2c(c1)C(=O)N(C)[C@@H]1CC[C@H](CC(=O)O)O[C@@H]1CO2	–
OC[C@@H]1[C@@H](c2ccc(-c3cccc(F)c3)cc2)[C@H]2CN(Cc3cncnc3)CCCCN12	–
C/C=C/c1ccc2c(c1)O[C@H](CN(C)C(=O)Cc1cccnc1)[C@@H](C)CN([C@@H](C)CO)S2(=O)=O	–
CN1C[C@@H]2[C@H](c3ccccc31)[C@H](CO)N2C(=O)Nc1ccccc1	–
O=C(C[C@H]1CC[C@@H](NC(=O)c2ccc3c(c2)OCO3)[C@@H](CO)O1)NCc1ccc(Oc2ccccc2)cc1	-45
COc1ccccc1C#Cc1ccc([C@H]2[C@H]3CN(S(C)(=O)=O)CCCCN3[C@H]2CO)cc1	–
C(=C\c1ccc(C2[C@@H]3CN(Cc4nccs4)C[C@H]2N3)cc1)/c1ccccc1 (stereo partly specified)	-32!
CO[C@@H]1CN(C)C(=O)c2ccc(NC(=O)C3CCC3)cc2OC[C@H](C)N(C(=O)CN(C)C)C[C@@H]1C	–
N#Cc1cccc(-c2ccc(C3[C@@H]4CN(C(=O)c5cccnc5)C[C@H]3N4)cc2)c1 (stereo partly specified)	–
CC(C)C#Cc1ccc([C@H]2[C@@H](CO)N3C(=O)CN(C(=O)Cc4cccnc4)C[C@H]23)cc1	–
SMILES	DUX4 inh
COc1ccc2c3c(n(C)c2c1)[C@@H](CO)N(S(C)(=O)=O)CC31CCN(C(=O)C2CCCC2)CC1	–
N#Cc1ccc(-c2ccc([C@@H]3[C@H](CO)N4C(=O)CN(C(=O)Cc5ccccc5)C[C@@H]34)cc2)cc1	–
CO[C@@H]1CC[C@H]2CCN(C)C(=O)C[C@H](c3ccccc3)CN(C)C(=O)c3cccc(C#N)c3OC[C@H]1O2	–
C[C@H]1CC=CC[C@H](c2ccccc2)NC(=O)[C@H](C)N(C)C(=O)c2ccccc2O1 (mixture of isomers)	–
CC=Cc1ccc2n(c1=O)C[C@H]1[C@H](CO)[C@@H](C(=O)NCCC)N(C(=O)CC3CC3)[C@@H]21 (mixture of isomers)	–
COc1ccc(CN2CC3(CCN(Cc4ccccn4)CC3)c3c(n(C)c4cc(OC)ccc34)[C@@H]2CO)cc1	–
C[C@H]1CN([C@@H](C)CO)C(=O)c2ccccc2-c2ccccc2CO[C@H]1CN(C)Cc1ccc(O)cc1	–
C[C@H]1CN([C@@H](C)CO)C(=O)c2c(c3ccccc3n2C)-c2ccccc2CO[C@@H]1CN(C)Cc1ccc(-c2ccccc2)cc1	-41.4
C[C@H]1CN([C@@H](C)CO)C(=O)c2c(c3ccccc3n2C)-c2ccccc2CO[C@H]1CN(C)Cc1cccc(C(=O)O)c1	–
COCC#Cc1ccc2c(c1)O[C@H](CN(C)C(=O)c1ccccc1)[C@@H](C)CN([C@@H](C)CO)S2(=O)=O	–
C[C@@H]1CCCCO[C@@H](CN(C)Cc2ccc3c(c2)OCO3)[C@H](C)CN([C@H](C)CO)C(=O)c2cc(NC(=O)CCC(F)(F)F)ccc2O1	–
O=C1N[C@@H](c2ccccc2)COCc2cn(nn2)CC[C@@H]1Cc1ccc(-c2ccccc2)cc1	–
C[C@@H]1CN([C@@H](C)CO)C(=O)c2cc(NS(=O)(=O)c3cccs3)ccc2O[C@@H](C)CCCCO[C@@H]1CN(C)C(=O)CCC(F)(F)F	–
COc1ccc2c3c(n(C)c2c1)[C@@H](CO)N(C(=O)c1ccc(F)cc1)CC31CN(C(C)=O)C1	–
C/C=C/c1ccc(C2[C@@H]3CN(C(=O)Cc4ccncc4)C[C@H]2N3)cc1 (stereo partly specified)	–
COc1cccc(S(=O)(=O)N2CCC3(CC2)CN[C@@H](CO)c2[nH]c4cc(OC)ccc4c23)c1	–
COC(=O)N(C)C[C@H]1OCc2ccccc2-c2ccccc2C(=O)N([C@H](C)CO)C[C@@H]1C	–
COc1ccc2c3c(n(C)c2c1)[C@H](CO)N(C(=O)c1ccncc1)CC31CCN(C)CC1	–
CCCC(=O)N1CC2(C1)CN(C(=O)C1CCCCC1)[C@@H](CO)c1[nH]c3cc(OC)ccc3c12	–
Cn1cnc(CCNC(=O)C[C@@H]2CC[C@H]3[C@@H](COC[C@@H](O)CN3C(=O)Nc3ccc(F)cc3)O2)c1	–
O=C1[C@@H](Cc2ccc(F)cc2)CCn2cc(nn2)COC[C@H]2CCCN12	–
COc1ccc(C#Cc2ccc([C@@H]3[C@@H](CO)N4CCCCN(Cc5ccncc5)C[C@H]34)cc2)cc1	-26
O=C(C[C@H]1C[C@H]2c3cc(NC(=O)Cc4ccncc4)ccc3O[C@H]2[C@H](CO)O1)NCc1cc(F)ccc1F	-35.8
COc1ccc(C#Cc2ccc([C@@H]3[C@H](CO)N4CCCCN(C)C[C@@H]34)cc2)cc1	-24
c1cncc(-c2ccc(C3[C@@H]4CN(Cc5nccs5)C[C@H]3N4)cc2)c1 (stereo partly specified)	-35!
COc1ccccc1CNC(=O)C[C@H]1C[C@H]2c3cc(NC(=O)Cc4ccncc4)ccc3O[C@H]2[C@H](CO)O1	-34.4
CCNC(=O)[C@H]1[C@H](CO)[C@H]2Cn3c(ccc(-c4cccc(F)c4)c3=O)[C@@H]1N2C(C)=O	–
CCS(=O)(=O)N1CC2(C1)[C@@H](c1ccccc1)[C@@H](CO)N2C(=O)C1CCC1	–
CCCNC(=O)[C@H]1[C@H](CO)[C@H]2Cn3c(ccc(-c4ccccc4F)c3=O)[C@@H]1N2CCC	–
COc1ccc(C#Cc2ccc([C@H]3[C@H]4CN(Cc5ccncc5)CCCCN4[C@H]3CO)cc2)cc1	-55
